From the supplement of paper PMC10646978
± gives the standard deviation.

Assays:
Conditions in all cases: modulator concentration 10 µM
[1] = system: RAW-Dual (murine macrophage reporter line); assay: NF-kB reporter (SEAP) activity fold change vs agonist alone; higher = enhanced NF-kB activity
Procedure, shortened: (§1)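 RAW-Dual murine macrophage reporter cells were plated at 50 000 per well in 384-well plates, pin-transferred compound to 10 μM final, and pre-incubated for 1 hour at 37 °C before a PRR agonist was added and the cells incubated overnight. NF-κB activity was read from supernatant SEAP with QUANTI-Blue at 620 nm absorbance, and IRF activity from Lucia luciferase with QUANTI-Luc by luminescence. Each signal was expressed as fold change by dividing by the mean agonist-only control on the same plate. Two replicate plates were averaged, with errors obtained by propagation.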

[2] = system: RAW-Dual (murine macrophage reporter line); assay: IRF reporter (Lucia luciferase) activity fold change vs agonist alone; higher = enhanced IRF activity
Procedure, shortened: as §1

[3] = system: RAW-Dual (murine macrophage reporter line); assay: viability score (confluency relative to resting cells, overnight) (fraction); higher = more viable, active = viable (0.7 or more)
Procedure, shortened: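 Two confluency masks, generated with IncuCyte software over all imaged wells, were applied to IncuCyte images of RAW-Dual macrophages. The cells, in 384-well plates, had been exposed overnight to 10 μM final compound. The viability score is confluency as a fraction of resting cells, and a compound met the cutoff only with both masks above 70% of resting cells.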

[4] = agonist: CpG ODN 1826 0.5 ug/mL

SMILES | NF-kB reporter [1, 4] | NF-kB reporter ([1]; agonist: LPS 0.1 ug/mL) | NF-kB reporter ([1]; agonist: MPLA […]) | IRF reporter ([2]; agonist: 3'3'-cGAMP 10 ug/mL) | IRF reporter ([2]; agonist: LPS 0.1 ug/mL) | IRF reporter ([2]; agonist: MPLA […]) | viability score [3]
Cc1ccc(C(=O)C(C)CN2CCCCC2)cc1.Cl (stereo unspecified) | 0.981 ± 0.13 | 1.05 ± 0.14 | 0.908 ± 0.052 | 0.895 ± 0.032 | 1.27 ± 0.41 | 1.43 ± 0.15 | 0.956 (active)
O=[N+]([O-])c1ccccc1S(=O)(=O)NCc1ccc2c(c1)OCO2 | 1 ± 0.088 | 0.988 ± 0.075 | 0.937 ± 0.092 | 0.89 ± 0.028 | 1.05 ± 0.14 | 1.09 ± 0.2 | 1.03 (active)
Cc1ccnc2c1NC(=O)c1cccnc1N2C1CC1 | 1.19 ± 0.26 | 1.2 ± 0.3 | 0.967 ± 0.067 | 0.88 ± 0.035 | 1.34 ± 0.36 | 1.29 ± 0.097 | 0.994 (active)
CSc1ccccc1NC(=O)C1CCCN(c2ccc(-n3cncn3)nn2)C1 (stereo unspecified) | 0.991 ± 0.073 | 1.04 ± 0.099 | 1.18 ± 0.063 | 0.973 ± 0.077 | 1.23 ± 0.22 | 1.43 ± 0.37 | 0.995 (active)
CCCC1CC(C(=O)NC(C(C)O)C2OC(SC)C(O)C(O)C2O)N(C)C1.Cl (stereo unspecified) | 0.947 ± 0.073 | 0.93 ± 0.072 | 0.924 ± 0.099 | 0.956 ± 0.031 | 1.24 ± 0.11 | 1.32 ± 0.17 | 1.04 (active)
COc1ccc(N(CC(=O)NCCc2ccc(OC)c(OC)c2)S(=O)(=O)c2ccc(OC)c(OC)c2)cc1 | 0.951 ± 0.083 | 0.994 ± 0.062 | 0.934 ± 0.12 | 1.01 ± 0.041 | 1.44 ± 0.18 | 1.2 ± 0.11 | 1.01 (active)
CC(C)Oc1ccc(C(=O)NC2CCN(c3ncnc4c3CCCC4)CC2)cn1 | 1.15 ± 0.086 | 1.14 ± 0.086 | 0.985 ± 0.031 | 0.939 ± 0.055 | 1.06 ± 0.083 | 1.04 ± 0.11 | 0.997 (active)
Cl.Cl.O=C(O)COCCN1CCN(C(c2ccccc2)c2ccc(Cl)cc2)CC1 (stereo unspecified) | 0.906 ± 0.15 | 0.996 ± 0.29 | 0.892 ± 0.05 | 0.942 ± 0.029 | 1.17 ± 0.39 | 1.14 ± 0.11 | 0.987 (active)
CCOC(=O)C1CCCN(S(=O)(=O)c2ccc(F)cc2)C1 (stereo unspecified) | 1.07 ± 0.12 | 1.1 ± 0.11 | 0.97 ± 0.059 | 0.964 ± 0.06 | 1.3 ± 0.18 | 1.02 ± 0.3 | 0.983 (active)
COC(=O)C1=C(C#N)NC(C)=C(C(=O)OC(C)C)C1c1cccc([N+](=O)[O-])c1 (stereo unspecified) | 0.832 ± 0.041 | 1.01 ± 0.097 | 0.929 ± 0.04 | 0.978 ± 0.083 | 1.1 ± 0.068 | 1.19 ± 0.12 | 0.968 (active)
CCOC(=O)CC(C)(O)P(=O)(OCC)OCC (stereo unspecified) | 1.01 ± 0.066 | 1.08 ± 0.068 | 0.955 ± 0.069 | 1.04 ± 0.035 | 1.44 ± 0.2 | 1.18 ± 0.12 | 1 (active)
CCCCCn1c(=O)[nH]c2cc(C(=O)N3CCN(C(=O)OCC)CC3)ccc2c1=O | 1.12 ± 0.065 | 1.09 ± 0.068 | 1.02 ± 0.069 | 1.01 ± 0.035 | 1.45 ± 0.11 | 1.24 ± 0.14 | 0.974 (active)
O=S1(=O)N=C(NN=Cc2ccccc2O)c2ccccc21 | 1 ± 0.081 | 0.95 ± 0.14 | 1.1 ± 0.12 | 1 ± 0.049 | 1.25 ± 0.16 | 1.46 ± 0.25 | 1.03 (active)
